# Measurements from the supplement of paper PMC9135407.
# Where “and” joins values, the source holds several entries; their conditions need not be identical. Equal values may be shown once. Where a name gives a salt, the structure may show the parent alone. In all, about 5,800 compounds went through this assay and about 620 (11%) showed activity. The list comes from a sample in which actives are over-represented; it also holds similar structures and randomly drawn compounds. Values without a mark were called inactive.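 How the source made its calls: active = score above a cut-off or among the top three wells of a plate; in these data no inactive exceeds 0.85.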
# Test system: primary human hepatic stellate cells (donor 1)
# Assay: scaled lipid accumulation score (0 = DMSO-like, 1 = nortriptyline-like); higher = stronger HSC inactivation (lipid re-accumulation), active = hit call of the paper
# Conditions: 48 h
# [1] = library stock concentration: 10 mM
# [2] = library stock concentration: 80 uM
# [3] = library stock concentration: 400 uM
# [4] = library stock concentration: 2 mM
# [5] = library stock concentration: 1 mM
# [6] = library stock concentration: 3.33 mM
smiles,measurement,setting,value
N=C(N)S/C=C\C(=O)O [ZAPA sulphate],scaled lipid accumulation score,[1],0.011
CC(O)C(=O)O.N (stereo not given),scaled lipid accumulation score,[1],≤ 0
CC(C)S(=O)(=O)Nc1ccc(F)c(C(=O)c2c[nH]c3ncc(-c4cccnc4)cc23)c1F,scaled lipid accumulation score,[2],≤ 0
same,scaled lipid accumulation score,[3],≤ 0
same,scaled lipid accumulation score,[4],≤ 0
same,scaled lipid accumulation score,[1],0.059
CC(C)(CCCCCCCCCCC(C)(C)CC(=O)O)CC(=O)O,scaled lipid accumulation score,[5],0.013
CCCCC/C=C\C/C=C\C/C=C\C/C=C\CCCC(=O)OCC [Arachidonic Acid ethyl ester],scaled lipid accumulation score,[5],≤ 0
CC(C)=CCC/C(C)=C/CC/C(C)=C/CSc1ccccc1C(N)=O [Farnesyl Thiosalicylic Acid Amide],scaled lipid accumulation score,[5],≤ 0
CCCCCCCCCCCCCCCC(=O)OC[C@H](COP(=O)([O-])OCC[N+](C)(C)C)OC(=O)CCCCCCCC(=O)/C=C/C(=O)O,scaled lipid accumulation score,[5],0.026
"Nc1nc2c(nc(Br)n2[C@@H]2O[C@@H]3COP(=O)(O)O[C@H]3[C@H]2O)c(=O)[nH]1 [8-Bromo-cGMP, sodium salt]",scaled lipid accumulation score,[1],0.026
CCCCC/C=C\C[C@@H](O)/C=C/C=C/C=C\[C@@H](O)CCCC(=O)O [Leukotriene B4],scaled lipid accumulation score,library stock concentration: 100 uM,≤ -0.021
NC(CCCP(=O)(O)O)C(=O)O (stereo not drawn) [D(-)-2-Amino-5-phosphonopentanoic acid],scaled lipid accumulation score,[1],0.148
NC(CCCP(=O)(O)O)C(=O)O (stereo not given),scaled lipid accumulation score,[1],0.024
CCCCCCCCc1ccc(CCC(N)(CO)CO)cc1,scaled lipid accumulation score,[5],0.527
CCCCCCCCc1ccc(-c2ccc(C(=O)O)cc2)cc1,scaled lipid accumulation score,[1],≤ 0 and 0.032
CCCCCCCCc1ccc(CCC(N)(CO)CO)cc1 [Fingolimod (FTY720) HCl],scaled lipid accumulation score,[1],0.376
CCCCCCCCc1ccc(CCC(N)(CO)CO)cc1.Cl [Fingolimod (FTY720) HCl],scaled lipid accumulation score,[6],1.17 (active)
CC1(C)CCC(C)(C)c2cc(C3(c4ccc(C(=O)O)cc4)OCCO3)ccc21,scaled lipid accumulation score,[1],≤ -0.001
COCCCCCCCCCCCC(=O)O [12-Methoxydodecanoic acid],scaled lipid accumulation score,[5],≤ -0.021
COCCCC/C(=N\OCCN)c1ccc(C(F)(F)F)cc1.O=C(O)/C=C\C(=O)O [Fluvoxamine maleate],scaled lipid accumulation score,[1],1.13 (active)
COCCCC/C(=N\OCCN)c1ccc(C(F)(F)F)cc1 [Fluvoxamine maleate],scaled lipid accumulation score,,0.592
same,scaled lipid accumulation score,[6],0.347
same,scaled lipid accumulation score,[1],0.81 and 0.545
COCCCC/C(=N\OCCN)c1ccc(C(F)(F)F)cc1 [Fluvoxamine],scaled lipid accumulation score,[1],0.69
"CCCCC[C@H](O)/C=C/[C@@H]1[C@@H](C/C=C\CCCC(=O)O)[C@H](O)C[C@H]1O [9b,11a-Prostaglandin F2]",scaled lipid accumulation score,[5],≤ -0.021
CCCCC[C@H](O)/C=C/[C@@H]1[C@@H](C/C=C\CCCC(=O)O)[C@H](O)C[C@H]1O [Prostaglandin F2.beta. (tromethamine salt)],scaled lipid accumulation score,[5],≤ 0
CCCCC[C@H](O)/C=C/[C@@H]1[C@@H](C/C=C\CCCC(=O)O)[C@H](O)C[C@H]1O [Prostaglandin F2.beta.],scaled lipid accumulation score,[5],≤ 0
CSc1ccc2c(c1)C(N1CCN(C)CC1)Cc1ccccc1S2 (stereo not given) [Methiothepin maleate],scaled lipid accumulation score,,0.829
CSc1ccc2c(c1)C(N1CCN(C)CC1)Cc1ccccc1S2.O=C(O)/C=C\C(=O)O (stereo not given) [Methiothepin maleate],scaled lipid accumulation score,[1],1.41 (active)
CSc1ccc2c(c1)C(N1CCN(C)CC1)Cc1ccccc1S2 (stereo not given) [Methiothepin mesylate],scaled lipid accumulation score,[1],0.774
CCCCCC(O)C=CC1C(O)CC(=O)C1CC=CCCCC(=O)O (stereo not given) [8-iso Prostaglandin E2],scaled lipid accumulation score,[5],≤ 0
CO[C@H]1C[C@H](O[C@H]2[C@H](C)O[C@@H](O[C@@H]3/C(C)=C/C[C@@H]4C[C@@H](C[C@]5(C=C[C@H](C)[C@@H](C6CCCCC6)O5)O4)OC(=O)[C@@H]4C=C(C)[C@@H](O)[C@H]5OC/C(=C\C=C\[C@@H]3C)[C@]54O)C[C@@H]2OC)O[C@@H](C)[C@@H]1O,scaled lipid accumulation score,[1],0.081
"CCCCC[C@H](O)CC[C@H]1[C@H](O)CC(=O)[C@@H]1CCCCCCC(=O)O [13,14-Dihydro-PGE1]",scaled lipid accumulation score,[5],≤ -0.021
"Cc1cn(-c2cc(NC(=O)c3ccc(C)c(Nc4nccc(-c5cccnc5)n4)c3)cc(C(F)(F)F)c2)cn1 [Nilotinib (AMN107, Tasigna) (10 mM)]",scaled lipid accumulation score,[1],0.552
CNc1nccc(-c2cccnc2Oc2cc(C(=O)Nc3cccc(C(F)(F)F)c3)ccc2C)n1 [listing 1 of 2 here],scaled lipid accumulation score,[1],1.13 (active)
Cc1cn(-c2cc(NC(=O)c3ccc(C)c(Nc4nccc(-c5cccnc5)n4)c3)cc(C(F)(F)F)c2)cn1,scaled lipid accumulation score,[2],≤ -0.009
same,scaled lipid accumulation score,[3],0.035
same,scaled lipid accumulation score,[4],≤ -0.009
same,scaled lipid accumulation score,[1],≤ -0.008
CNc1nccc(-c2cccnc2Oc2cc(C(=O)Nc3cccc(C(F)(F)F)c3)ccc2C)n1 [listing 2 of 2 here],scaled lipid accumulation score,[3],≤ -0.005
same,scaled lipid accumulation score,[4],≤ -0.005
Cc1cn(-c2cc(NC(=O)c3ccc(C)c(Nc4nccc(-c5cccnc5)n4)c3)cc(C(F)(F)F)c2)cn1 [Nilotinib (AMN-107)],scaled lipid accumulation score,[6],0.438
same,scaled lipid accumulation score,[1],0.668
"Cc1cn(-c2cc(NC(=O)c3ccc(C)c(Nc4nccc(-c5cccnc5)n4)c3)cc(C(F)(F)F)c2)cn1 [Nilotinib (AMN107, Tasigna) (0.4 mM)]",scaled lipid accumulation score,[3],0.053
"Cc1cn(-c2cc(NC(=O)c3ccc(C)c(Nc4nccc(-c5cccnc5)n4)c3)cc(C(F)(F)F)c2)cn1 [Nilotinib (AMN107, Tasigna) (2 mM)]",scaled lipid accumulation score,[4],≤ -0.005
O=C(O)CCCCC1CCSS1 (racemic) [DL-.alpha.-Lipoic Acid],scaled lipid accumulation score,[5],≤ 0
C[C@H]1C[C@H]2[C@@H]3CCC4=CC(=O)C=C[C@]4(C)[C@@]3(F)[C@@H](O)C[C@]2(C)[C@@]1(O)C(=O)COP(=O)(O)O,scaled lipid accumulation score,[1],≤ 0
COc1cc(C(=O)NC2CCN(C)CC2)ccc1Nc1ncc2c(n1)N(C1CCCC1)C(C)CC(=O)N2C (stereo not given),scaled lipid accumulation score,[2],≤ 0
same,scaled lipid accumulation score,[3],≤ 0
same,scaled lipid accumulation score,[4],0.177
same,scaled lipid accumulation score,[1],0.428
CC(C)CCN1c2nc(Nc3cc(F)c(O)c(F)c3)ncc2N(C)C(=O)C1C (stereo not given),scaled lipid accumulation score,[2],≤ -0.001
same,scaled lipid accumulation score,[3],≤ -0.001 and ≤ -0.005
same,scaled lipid accumulation score,[4],≤ -0.001 and 0.123
same,scaled lipid accumulation score,[6],≤ 0
same,scaled lipid accumulation score,[1],≤ 0 and ≤ -0.001 and 0.36
COc1cc(C(=O)NC2CCN(C)CC2)ccc1Nc1ncc2c(n1)N(C1CCCC1)CC(F)(F)C(=O)N2C,scaled lipid accumulation score,[6],0.271
same,scaled lipid accumulation score,[1],0.722
CC[C@@H]1C(=O)N(C)c2cnc(Nc3ccc(C(=O)N[C@H]4CC[C@H](N5CCN(CC6CC6)CC5)CC4)cc3OC)nc2N1C(C)C [Volasertib] [listing 1 of 2 here],scaled lipid accumulation score,[2],0.154
same,scaled lipid accumulation score,[3],0.358
same,scaled lipid accumulation score,[4],0.451
CC[C@@H]1C(=O)N(C)c2cnc(Nc3ccc(C(=O)NC4CCN(C)CC4)cc3OC)nc2N1C1CCCC1 [listing 1 of 2 here],scaled lipid accumulation score,[3],1.02 (active)
CCOc1cc(N2CCC(O)CC2)ccc1Nc1ncc2c(n1)N(C)c1ccccc1C(=O)N2C,scaled lipid accumulation score,[2],≤ -0.009
same,scaled lipid accumulation score,[3],0.026
same,scaled lipid accumulation score,[4],≤ -0.009
same,scaled lipid accumulation score,[6],≤ -0.009
same,scaled lipid accumulation score,[1],0.473 and 0.012
COc1cc(C(=O)NC2CCN(C)CC2)ccc1Nc1ncc2c(n1)N(C1CCCC1)CCC(=O)N2C(C)C [listing 1 of 2 here],scaled lipid accumulation score,[1],0.868 (active)
CC[C@@H]1C(=O)N(C)c2cnc(Nc3ccc(C(=O)NC4CCN(C)CC4)cc3OC)nc2N1C1CCCC1 [listing 2 of 2 here],scaled lipid accumulation score,[2],0.007
same,scaled lipid accumulation score,[3],0.527
same,scaled lipid accumulation score,[4],0.722 and 0.628
same,scaled lipid accumulation score,[6],0.569
same,scaled lipid accumulation score,[1],0.749 and 0.538 and 0.259
COc1cc(C(=O)NC2CCN(C)CC2)ccc1Nc1ncc2c(n1)N(C1CCCC1)CCC(=O)N2C(C)C [listing 2 of 2 here],scaled lipid accumulation score,[2],≤ 0
same,scaled lipid accumulation score,[3],≤ 0
same,scaled lipid accumulation score,[4],0.132
CC[C@@H]1C(=O)N(C)c2cnc(Nc3ccc(C(=O)N[C@H]4CC[C@H](N5CCN(CC6CC6)CC5)CC4)cc3OC)nc2N1C(C)C [Volasertib (BI 6727)],scaled lipid accumulation score,[6],0.97 (active)
same,scaled lipid accumulation score,[1],0.916 (active)
CC[C@@H]1C(=O)N(C)c2cnc(Nc3ccc(C(=O)N[C@H]4CC[C@H](N5CCN(CC6CC6)CC5)CC4)cc3OC)nc2N1C(C)C [Volasertib] [listing 2 of 2 here],scaled lipid accumulation score,[1],1.17 (active)
